# Bioassay records as filed in PubChem.
# KB-V1 cytotox: kills drug-selected multidrug resistant KB-V1 cells; hit rate 3.4% among 400,000; Potency, µM (series often up to 46.1 µM), actives largely listed as cytotoxic; KB-V1 MDR cells viability, CellTiter-Glo, 72 h; further: on the % scale 0 is the no-effect control and ±100 the full control effect; nearly all actives have a fitted effect of over 60% in size
#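 Drug-selected KB-V1 cells, grown in DMEM lacking phenol red with 10% FBS, receive compound titrations; after three days at 37 degrees C, surviving cell ATP is quantified by CellTiter-Glo luminescence and responses normalized and curve-fitted.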
# ATXN2 expr inh: reduces ATXN2 reporter expression in HEK-293 cells; Potency, µM (doses to about 57 µM), without a hit: at the top dose activity change, negative = inhibition, usual class: inhibitors; hit rate 0.72% among 360,000; HEK-293 ATXN2-luciferase reporter, luminescence, 24 h; further: on the % scale 0 is the no-effect control and ±100 the full control effect; nearly all actives have a fitted effect of over 55% in size
#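 qHTS (up to 57 uM final) was run with 24 h compound exposure of reporter cells at 37 °C. Each well was multiplexed: SteadyGlo luminescence measured ATXN2-luciferase expression after a fluorogenic Gly-Phe-AFC viability readout (25 uM final).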
# KB-3-1 tox: kills parental KB-3-1 adenocarcinoma cells; KB-3-1 viability, CellTiter-Glo ATP luminescence, 72 h; Potency, µM (top dose mostly 46.1 µM), hits mostly cytotoxic; hit rate 1.4% among 400,000; AID 1347075; further: on the % scale 0 is the no-effect control and ±100 the full control effect; nearly all actives have a fitted effect of over 60% in size
#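 Parental KB-3-1 adenocarcinoma cells in phenol-red-free DMEM with 10% FBS were pin-treated with compounds at several concentrations, incubated 72 h at 37 °C, and viability read by CellTiter-Glo luminescence; concentration-effect curves were fitted after normalization.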
# TGFb inhibitor: TGF-b pathway inhibition | HepG2 CAGA-GFP TGF-b/SMAD3 reporter, GFP fluorescence, 18 h; TGF-beta stimulated, 500 pg/mL final | Potency, µM (series often up to 46.1 µM), without a hit: at the highest dose activity, negative = inhibition, hits mostly inhibitors | hit rate 1.2% among 410,000 | AID 588855; further: on the % scale 0 is the no-effect control and ±100 the full control effect; nearly all actives have a fitted effect of over 65% in size
#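 Per well, imaged GFP fluorescence of HEPG2 CAGA-GFP cells gives the signal; cells get compound, then TGF-beta (500 pg/mL final), 18 h at 37 degrees C; %Activity versus -TGF-beta and +DMSO controls.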
# HepG2 tox: kills HepG2 cells in TGF-b inhibitor counter-screen. hit rate 0.76% among 410,000. Potency, µM (top dose mostly 46.1 µM), inactives show at the top dose activity change, negative = cytotoxicity, actives largely listed as cytotoxic. HepG2 CAGA-GFP viability, ATP luminescence, 18 h
#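 HepG2 CAGA-GFP cells (1000/well, DMEM with 1% FBS) received compound, then TGF-beta at 500 pg/mL final, and were incubated 18 hours at 37 degrees C. Viability was read by CellTiter-Glo luminescence. Media-only wells were set as complete cell-killing and DMSO as no toxicity.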
# ATXN viability: reduces viability in counter-screen for ATXN expression inhibitors. S2 cells (HEK-293 line with an ATXN2-luciferase reporter) viability, CellTiter-Fluor protease fluorescence, 24 h. Potency, µM (titrated, usually from 56.7 µM), hits mostly cytotoxic. hit rate 0.49% among 400,000. AID 651635; further: nearly all actives have a fitted effect of over 40% in size
# * marks the source's active call; other numbers are inactive results; i = inactive; ? = inconclusive; · = no result shown. This is a sample that favours compounds with a hit; in the whole collection about 5.9% have one here. The call rests on the fitted dose curve; in most records, active means well fitted curve in the direction sought with a large enough effect; inconclusive means small, poorly fitted or top-dose-only effect, or another doubt; inactive means no such curve, though single readings can be large; an effect the other way counts as inactive or inconclusive. Potency means the concentration at half of the fitted maximal effect.
SMILES,KB-V1 cytotox,ATXN2 expr inh,KB-3-1 tox,TGFb inhibitor,HepG2 tox,ATXN viability
Cc1ccc(-n2cccc2C(=S)N=P(N(C)C)(N(C)C)N(C)C)cc1,3.3µM*,?,8.2µM*,?,-62%,?
Cc1[nH]c2ccccc2c1/C=C(\C#N)C(=O)NCc1ccccc1,i,1%,i,8%,-6%,?
O=C(CCCOc1ccc(Cl)cc1Cl)N/N=C/c1ccccc1O,i,25µM*,i,?,-34%,?
COc1cccc2c1C(=O)c1c(O)c3c(c(O)c1C2=O)C[C@@](O)(C(=O)CO)C[C@H]3O[C@H]1C[C@H](N)[C@H](O)[C@H](C)O1,·,0.27µM*,·,·,·,·
Cc1ccc([N+](=O)[O-])c(OCCN2C(=O)NC(C)(C)C2=O)c1,i,·,i,0%,15%,i
CC[C@]12c3[nH]c4ccc(OC)cc4c3CCN1C(=O)C(CC(=O)NC/C=C(\C)CCC=C(C)C)C[C@@H]2C(=O)N1CCN(C(=O)C2CC2)CC1 (stereo partly drawn),?,?,i,?,-16%,?
CC1(C(=O)Nc2ccc3c(c2)OCCO3)CCN1C(=O)Cc1ccc(-c2ccccc2)cc1 (stereo not drawn),18µM*,0%,?,-16%,-34%,i
CC(C)c1ccc(Nc2c(-c3ccc(N4CCOCC4)cc3)nc3ncccn23)cc1,i,·,i,?,-5%,·
CCN(c1ccccc1)S(=O)(=O)c1nnc(NC(=O)C(C)Oc2ccccc2)s1 (stereo not drawn),i,6%,i,?,-34%,i
Cc1[nH]n(-c2ccccc2)c(=O)c1N=Nc1nccs1,?,22µM*,i,?,-27%,·
N#Cc1cc2c(nc1SCc1ccccc1)CCC2,i,-3%,i,-6%,-33%,i
COc1ccc(CC(N)c2csc(Nc3cc(Oc4ccccc4)ncn3)n2)cc1 (stereo not drawn),i,?,i,?,18µM*,?
COc1ccccc1-n1cc(CN2CCC3(CCC(CNC(=O)c4ccccc4)O3)CC2)cn1 (stereo not drawn),·,·,·,·,·,i
O=C(CN1C(=O)c2ccccc2S1(=O)=O)c1ccccc1F,?,7.9µM*,i,-13%,5%,i
C/C(=N/NC(=O)C1CCN(S(=O)(=O)c2ccc(C)cc2)CC1)c1cccc([N+](=O)[O-])c1,23µM*,7%,i,10%,9%,i
CN(C)CCCn1c(=S)[nH]c2ccccc2c1=O,i,-11%,i,4%,-13%,i
CCCn1nnc(NC(=O)c2ccc(Br)cc2)n1,i,37%,i,0%,-7%,i
CCOc1ccccc1N1CCN(C(=O)c2ccccc2)CC1,i,3%,i,-8%,-5%,i
COc1cccc2c1-c1c(O)cccc1C2=O,i,·,i,15%,-1%,i
Cc1ccc2nc(N(Cc3cccnc3)C(=O)CCOc3ccccc3)sc2c1,·,·,·,2%,5%,·
COc1ccc(NS(=O)(=O)c2ccc(NC(=S)NC(=O)C(C)C)cc2)cc1,i,0%,i,4%,0%,i
CCc1ccc(S(=O)(=O)c2nnn3c2nc(N(CC)Cc2ccccc2)c2cc(Cl)ccc23)cc1,i,4%,i,-5%,-3%,i
O=C1CC(c2ccc(Cl)c([N+](=O)[O-])c2)c2ccc3ccccc3c2N1 (stereo not drawn),?,-17%,?,?,-22%,i
N#C/C(=C/c1cn(-c2ccccc2)nc1-c1cccc(OCc2ccc(F)cc2)c1)C(=O)NCCCn1ccnc1,16µM*,?,?,?,-46%,i
CCCn1nc(C(=O)NCC2COc3ccccc3O2)c2ccccc2c1=O (stereo not drawn),7.3µM*,-13%,i,-11%,-35%,i
CCOC(=O)N1CCN(S(=O)(=O)c2ccc(C(=O)N(CCCN(C)C)c3nc4ccc(CC)cc4s3)cc2)CC1,i,?,i,0%,-13%,i
